Assay outcomes: PubChem BioAssay, several laboratories
Anthrax LF inh2 – blocks Bacillus anthracis lethal factor protease; 0.12% of 360,000 active; inhibition, % at 10 µM; AID 588501; multiplex microsphere protease cleavage assay, LF; P15917; note: plate controls were buffer without enzyme for full effect and enzyme alone for no effect
VHR inh abs – inhibitors of human VHR1 phosphatase (DUSP3) | P51452 | AID 1654 | inhibition, % at 13.3 µM | recombinant VHR phosphatase, pNPP absorbance | 0.52% of 290,000 active; in the data active = inhibition above about 50%
Target sequence (P51452 whole entry, looked up): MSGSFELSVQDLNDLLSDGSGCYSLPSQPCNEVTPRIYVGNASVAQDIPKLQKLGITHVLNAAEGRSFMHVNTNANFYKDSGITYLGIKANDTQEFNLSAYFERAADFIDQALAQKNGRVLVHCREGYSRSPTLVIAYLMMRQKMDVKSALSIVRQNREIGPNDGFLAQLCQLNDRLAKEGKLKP
BoNT A protease – blocks Botulinum neurotoxin A light chain protease; multiplex microsphere protease substrate cleavage, flow cytometry; inhibition, % at 10 µM; 0.17% of 360,000 active; note: plate controls were buffer without enzyme for full effect and enzyme alone for no effect
BoNT F protease – BoNT F light chain protease inhibition; inhibition, % at 10 µM; 0.22% of 360,000 active; Multiplex microsphere protease cleavage assay, flow cytometry; in the data active = inhibition above about 35%, passing the limit was not always enough; inconclusive = no clear call, values can overlap the other calls; note: plate controls were buffer without enzyme for full effect and enzyme alone for no effect
Bead autofluor – counter-screen for toxin protease inhibitors: compound fluorescence. fluorescence intensity (test concentration not listed). AID 624483. compound autofluorescence counterscreen, microsphere flow cytometry; stronger effect = higher value. 3.1% of 360,000 active; in the data active = fluorescence intensity above about 16000; inconclusive = no clear call, values can overlap the other calls
SARS 3CLpro inh – SARS-CoV 3CLpro protease inhibition; P0C6X7; recombinant SARS-CoV 3CLpro, quenched FRET peptide cleavage; inhibition, % at 6 µM; 0.14% of 290,000 active; AID 1706; in the data active = inhibition above about 12%
Starred values were filed as active, the others as inactive; ? = inconclusive; nt = not tested or not shown. This is a sample that favours compounds with a hit; in the whole collection about 3.9% have one here. Cut-off read from the data, not from the text of the source, unless noted: active = inhibition above about 30%; inconclusive = no clear call, values can overlap the other calls; inactive = below that.

SMILES	Anthrax LF inh2	VHR inh abs	BoNT A protease	BoNT F protease	Bead autofluor	SARS 3CLpro inh
O=C(CCC(=O)Nc1nnc(C2CCCCC2)s1)NCc1ccccc1	9	17	-4	?	?	2
Cc1cccc(C)c1OCc1nnc(SCC(=O)NCCc2ccccc2)o1	-2	0	?	-6	23122*	0
COc1ccc(OC)c(NCc2nnc(-c3ccccc3)o2)c1	-10	28	-3	-11	3904	6
COc1ccc(-n2c(=O)cc(N3CCCCCC3)[nH]c2=O)cc1	-1	0	0	0	10048	-2
COC(=O)c1c(C)n(Cc2ccco2)c2ccc(O)cc12	-2	0	-8	-9	24915*	0
CN1CCCCCC1=Nc1ccc([N+](=O)[O-])cc1	1	nt	0	39*	2847	nt
O=C(c1cnn2c(C(F)(F)F)cc(-c3ccc4c(c3)OCO4)nc12)N1CCCC1	-1	23	?	0	21315*	4
CCc1ccc2[nH]c(=O)c(CN(CCCN3CCOCC3)C(=O)Nc3ccc(Cl)cc3)cc2c1	6	53*	0	0	2440	-6
Cc1ccc(NC(=S)NCc2cccn2C)cc1	-3	-10	1	-6	22735*	-1
Cn1c(OCC2CCCO2)nc2cc(-c3ccccc3)sc2c1=O (stereo not given)	-4	nt	-1	-2	3920	nt
COC(=O)c1ccc(C2Nc3ccc(/C(C)=N/NC(=O)C(OC)c4ccccc4)cc3C3C=CCC32)cc1 (stereo not given)	-2	15	4	16	7947	-1
Cc1n[nH]c(C)c1N1C(=O)c2cccc3c(N4CCCCCC4)ccc(c23)C1=O	-6	25	16	33	20898*	-27
CC1=C(C(=O)N2CCCCCC2)CC(CC(=O)NCC2CCCCC2)C(=O)N1CCCN1CCCC1=O (stereo not given)	-2	nt	0	-3	5527	nt
COc1ccc(OC)c(-c2cc(C(=O)NCCCn3ccnc3)no2)c1	-7	41	-3	-4	24152*	0
Oc1ccccc1-c1n[nH]c(-c2ccccc2O)n1	2	nt	0	5	4299	nt
CC(=NNC(=S)N1CCN(c2ccccn2)CC1)c1ccccn1	-13	nt	2	-43	3019	nt
O=C(N(c1ccccc1)c1ccccc1)n1ccnc1	-4	25	-7	-8	21662*	3
CC1=C(C(=O)OC(C)C)C(c2ccc(F)cc2)NC(=O)N1 (stereo not given)	0	-1	0	-2	16191*	0
CCCCC(=O)N(C)c1c(CC)nc2c(OCC(=O)c3ccc(F)cc3)cccn12	-4	nt	0	3	3538	nt
CCOC(=O)Nc1ccc(S(=O)(=O)Nc2nc(C)cc(C)n2)cc1	0	-16	-4	-6	24252*	1
O=C(Nc1ccccc1C(=O)NCC1CCCO1)c1ccc(Cl)cc1 (stereo not given)	-2	32	2	0	4902	-1
CS(=O)(=O)Nc1ccc(C(=O)NCCC2=CCCCC2)cc1	-1	5	?	-6	24230*	-3
COc1ccc(Cl)cc1C(=O)O/N=C(\N)c1ccccn1	33*	4	-2	?	3904	0
COc1ccccc1CCCNC(=O)C1CCC(=O)N(Cc2ccccc2F)C1 (stereo not given)	0	-31	-2	2	4808	5
CCOC(=O)c1c(N)nn(C(=O)C(C)C)c1-c1ccc(OC)cc1	-2	27	0	1	16326*	4
SMILES	Anthrax LF inh2	VHR inh abs	BoNT A protease	BoNT F protease	Bead autofluor	SARS 3CLpro inh
CN(Cc1cccs1)C(=O)C1CCN(S(=O)(=O)c2ccccc2)CC1	8	nt	1	-6	6674	nt
Cc1c(NC(=O)NCc2ccccc2)c(=O)n(-c2ccccc2)n1C	-2	-3	2	2	22336*	3
O=[N+]([O-])c1ccn(-c2nc(-c3cccs3)cc(C(F)(F)F)n2)n1	-7	54*	0	4	4049	4
O=C(CCn1ccc2ccccc21)Nc1ccc(N2CCOCC2)cc1	-9	11	0	-33	3119	3
O=S(=O)(NCC1CCCO1)c1ccc(S(=O)(=O)N(Cc2ccc(F)cc2)C2CCCCC2)cc1 (stereo not given)	0	nt	2	5	21632*	1
CCOc1ccc(CCNC(=O)C2CCCN(S(=O)(=O)N3CCCCC3)C2)cc1OCC (stereo not given)	-12	nt	0	0	5326	nt
